Data: PubChem BioAssay (NCATS)
Values joined by “and” are separate entries in the source; they are usually repeats but may differ in a detail not shown here. Equal entries are not always repeated. Records with an inconclusive call do not appear. A number with no mark means an inactive call. Active and inactive are the calls of the source. The call rests on the fitted dose curve; in most records, active means well fitted curve in the direction sought with a large enough effect; inconclusive means small, poorly fitted or top-dose-only effect, or another doubt; inactive means no such curve, though single readings can be large; an effect the other way counts as inactive or inconclusive.

Test: Viability qHTS for spleen associated tyrosine kinase inhibitor (SYKi) drug resistant MV4-11 cells (AID 1963824); further: nearly all actives have a fitted effect of over 35% in size
Details: SYKi-resistant MV4-11 viability, CellTiter-Glo, 72 h; series mostly up to 45 µM
Procedure, shortened: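 CellTiter-Glo luminescence, read 10 min after reagent addition, reports viability after a 72 hr compound exposure. Cells are an MV4-11 line made resistant to SYK inhibition, seeded at 500 per well onto compound-containing plates.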
Potency means the concentration at half of the fitted maximal effect.

SMILES	Potency
Cc1nc(NC(=O)N2CCC[C@H]2C(N)=O)sc1-c1csc(C(C)(C)C)n1	7.42 µM (active)
COc1cc(C)c(/C=C/C(C)=C/C=C/C(C)=C/C(=O)O)c(C)c1C	4.68 µM (active)
Cc1ccc(-n2nc(C(C)(C)C)cc2NC(=O)NCc2cc(F)ccc2Oc2ccc3c(cnn3CCO)c2)cc1	10.3 µM (active)
Cc1ccc2cc(-c3c(C)ccc(C(=O)c4c(-c5ccccc5)n(C)n(-c5ccccc5)c4=O)c3N)ccc2n1	9.34 µM (active)

Test: Cellular viability qHTS for adrenocortical cancer (ACC) cell line SW-13 (AID 1963989); further: nearly all actives have a fitted effect of over 65% in size;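 on activity (max response): cells grown in serum-free medium with ITS supplement; on the % scale 0 is the no-effect control and ±100 the full control effect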
Details: SW-13 ACC cells viability, CellTiter-Glo, 48 h; activity (max response): active compounds read low
Procedure, shortened: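 Here, serum-free SW-13 cultures were dosed up to 46 uM. Following 48 h, ATP-dependent luminescence (CellTiter-Glo) reported viable cells, and logistic modeling produced IC50 values.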

SMILES	activity (max response) [%]	Potency
O=C(NCCCNc1nc(Nc2cccc(CN3CCOCC3)c2)ncc1C1CC1)C1CCC1	10.1	–
CCCCC/C(C=O)=C\c1ccccc1	6.34	–
CCN1CCN(Cc2ccc(Nc3ncc(F)c(-c4cc(F)c5nc(C)n(C(C)C)c5c4)n3)nc2)CC1	–	15.8 µM (active)
Oc1cccc(-c2c3nc(c(-c4cccc(O)c4)c4ccc([nH]4)c(-c4cccc(O)c4)c4nc(c(-c5cccc(O)c5)c5ccc2[nH]5)CC4)C=C3)c1	–	6.51 µM (active)
O=C(/C=C/C#Cc1cccc(NS(=O)(=O)c2ccccc2)c1)NO	–	8.02 µM (active)
Nc1ccc(C(=O)O)c(O)c1	12.8	–
CCNC1(C(N)=O)CCN(c2ncnc3c2nc(-c2ccccc2Cl)n3-c2ccc(Cl)cc2)CC1	-4.01	–
CC(C)n1nc(-c2cc3cc(O)ccc3[nH]2)c2c(N)ncnc21	–	5.8 µM (active) and 14.1 µM (active)
CCOC(=O)c1ccnc(CNCC(=O)N(CC)CCN(C)C)c1	-23.8	–
CN=C(NC#N)NCCSCc1csc(N=C(N)N)n1	7.67	–
CO/N=C(/C(=O)N[C@@H]1C(=O)N2C(C(=O)[O-])=C(C[n+]3ccn4ncccc43)CS[C@H]12)c1nsc(N)n1	-7.2	–
C[C@H](NC(=O)c1c(N)nn2cccnc12)c1cc2cccc(C#Cc3cnn(C)c3)c2c(=O)n1-c1ccccc1	-17.5	–
O=c1sn(-c2cccc3ccccc23)c(=O)n1Cc1ccccc1	-18.3	–
O=C(Nc1ccc(OC(F)(F)Cl)cc1)c1cnc(N2CC[C@@H](O)C2)c(-c2ccn[nH]2)c1	–	20 µM (active)
CCCCN(CCCC)CCCOC(=O)c1ccc(N)cc1	-3.65	–
C=CC(=O)N1CCC(CNc2ncnc(N)c2-c2ccc(Oc3ccccc3)cc2)CC1	-22.9	–
FC(F)(F)C(F)(F)C(F)(F)C(F)(F)C(F)(F)C(F)(F)C(F)(F)C(F)(F)Br	7.96	–

SMILES	activity (max response) [%]	Potency
CC1(N)CCN(c2cccnc2NC(=O)c2nc(-c3ncccc3C(F)(F)F)cnc2N)CC1	–	17.8 µM (active)
Cc1ncc(NC(=O)c2cccc(C(F)(F)F)c2)cc1-c1cnc(OC2CCOCC2)c(N2CCOCC2)c1	–	22.4 µM (active)
COc1cc2ncnc(Nc3ccc(O)c(Br)c3)c2cc1OC	–	3.55 µM (active)
Nc1nccc2c1ncn2[C@@H]1C=C(CO)[C@@H](O)[C@H]1O	–	7.94 µM (active)
CN1CCN(c2ccc3nc(-c4c(N)c5c(F)cccc5[nH]c4=O)[nH]c3c2)CC1	–	15.8 µM (active)
Cc1cc(OCCOCC[N+](C)(C)Cc2ccccc2)ccc1C(C)(C)CC(C)(C)C	–	5.8 µM (active)
CC1(C)CN(C(=O)c2ccc(-c3cccc4nc(NC(=O)C5CC5)nn34)cc2)C1	2.66	–
CCN(CC)C(=O)N1CCN(C)CC1	-0.284	–
Cc1cc(CS(=O)(=O)c2ccccc2)cc(OCc2ccc(CN3CCC[C@@H]3CO)cc2)c1	–	28.2 µM (active)
CC(C)CNc1ccnc(NCc2csc(-c3ccccc3)n2)n1	–	11.2 µM (active)
O=C(O)c1ccccc1C(=O)Nc1ccc(S(=O)(=O)Nc2nccs2)cc1	-9.68	–
C=C1CCC2[C@](C)(CO)C(O)CC[C@]2(C)C1C/C=C1/C(=O)OCC1O (some centres not stated)	–	25.1 µM (active)
O=C(Nc1cc(Oc2cc(F)c(NC(=O)C3(C(=O)Nc4ccc(F)cc4)CC3)cc2F)ccn1)C1CC1	-9.83	–
C=C[C@H]1CN2CC[C@H]1C[C@@H]2[C@@H](O)c1ccnc2ccc(OC)cc12	6.85	–
CC(C)(C)CC(C)(C)c1ccc(OCCOCC[N+](C)(C)Cc2ccccc2)cc1	–	5.17 µM (active)
O=C(O)[C@@H]1[C@H]2C[C@H]3c4[nH]c5ccccc5c4CCN3C[C@@H]2CC[C@@H]1O	3.73	–
